High-throughput results: PubChem BioAssay, several laboratories
Sampled rows, rich in hits. Any-hit rate of the full collection: about 27%.
CYP2C19 inh = inhibitors of human CYP2C19; P33261; CYP2C19 Supersomes, luciferin-H EGE luminescence, 30 min; inhibition, % at 5 µM; actives 21% (n = 96,000);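 active = CYP2C19 inhibition above a set limit at 5 µM in the primary screen, cut at about 50% in these data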;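 also: plate controls were negative control wells for no effect and 2.5 mM tranylcypromine positive control for full effect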
CYP2C9 inh = blocks human cytochrome P450 2C9 | P11712 | CYP2C9 Supersomes, luciferin-H conversion, luminescence | inhibition, % at 5 µM | actives 20% (n = 96,000);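 active = blocking of liver enzyme CYP2C9 beyond about 50% at 5 µM, limit read from the data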
sEH activator = soluble epoxide hydrolase (human) activation; purified human sEH enzymatic activity, activator screen; activation, % at 2 µM; actives 0.04% (n = 91,000); AID 717; in the data active = activation above about 37%
Target sequence (P34913 whole entry, looked up): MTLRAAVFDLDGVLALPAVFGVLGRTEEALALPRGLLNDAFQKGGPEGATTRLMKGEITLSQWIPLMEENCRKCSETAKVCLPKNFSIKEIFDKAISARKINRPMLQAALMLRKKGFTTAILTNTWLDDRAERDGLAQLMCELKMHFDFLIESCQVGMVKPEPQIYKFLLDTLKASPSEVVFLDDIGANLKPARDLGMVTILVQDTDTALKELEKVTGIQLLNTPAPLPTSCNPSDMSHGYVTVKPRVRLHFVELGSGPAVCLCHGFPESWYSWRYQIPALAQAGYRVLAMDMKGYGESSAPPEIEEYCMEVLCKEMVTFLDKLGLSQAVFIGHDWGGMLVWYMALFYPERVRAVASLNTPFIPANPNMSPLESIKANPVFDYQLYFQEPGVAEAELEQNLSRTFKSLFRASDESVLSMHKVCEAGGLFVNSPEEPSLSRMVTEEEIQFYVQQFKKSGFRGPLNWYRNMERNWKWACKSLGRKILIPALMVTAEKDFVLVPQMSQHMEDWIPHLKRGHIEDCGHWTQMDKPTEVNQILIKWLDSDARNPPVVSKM
sEH inh = inhibitors of human soluble epoxide hydrolase; P34913; recombinant human sEH enzymatic activity assay; inhibition, % at 2 µM; actives 0.34% (n = 91,000); in the data active = inhibition above about 80%
CYP2C19 activ = activators of human cytochrome P450 2C19; P33261; 96,000 tested, under 10 active; recombinant CYP2C19, luciferin-H EGE luminescence; active compounds read high; 0 = fully inhibited enzyme, 1 = untreated enzyme; activation factor at 5 µM;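 active = activation factor of at least 2 at 5 µM in the primary screen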;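 also: 0 = wells with 2.5 mM tranylcypromine and 1 = vehicle-only wells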
CYP2C9 activ = CYP2C9 (human) activation; P11712; recombinant CYP2C9, luciferin-H conversion, luminescence; active compounds read high; factor 1 = untreated enzyme, 0 = blocked; activation factor at 5 µM; actives 1.4% (n = 96,000);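 active = activation factor of 2 or more for CYP2C9 at a 5 µM dose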;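 also: 0 = sulfaphenazole-blocked wells and 1 = vehicle-only wells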
Starred values were filed as active, the others as inactive; x = not tested or not shown.

SMILES	CYP2C19 inh	CYP2C9 inh	sEH activator	sEH inh	CYP2C19 activ	CYP2C9 activ
COc1ccc(/C=N/NC(=O)Nc2nonc2N)cc1	x	x	-1.8	4.1	x	x
CCn1nc(C(=O)OCc2c(C)noc2C)c2ccccc2c1=O	-35.3	76.1*	3.4	-2.7	1.4	0.2
O=C(CSc1nn(-c2ccccc2)c(=S)s1)NC(=O)NCc1ccco1	35.0	46.6	-5.8	7.7	0.7	0.5
CCCCn1ccnc1C(=O)c1cc(S(=O)(=O)N2CCOCC2)ccc1C	60.1*	69.3*	-4.1	4.8	0.4	0.3
O=C1C=C(Nc2ccccc2O)c2ccccc2C1=O	42.2	11.5	1.4	-0.8	0.6	0.9
Cc1ccc(Cn2ccc(NC(=O)c3nc4ncccn4n3)n2)cc1	10.5	16.1	-6.9	5.1	0.9	0.8
COc1ccccc1S(=O)(=O)Cc1ccc(C(=O)NC(C)c2ccc3c(c2)OCCO3)o1 (configuration not stated)	52.5*	61.6*	-9.1	11.0	0.5	0.4
COc1ccc(Cn2cc(F)c(=O)n(CCC(C)C)c2=O)cc1[N+](=O)[O-]	20.1	34.3	2.4	-3.5	0.8	0.7
CS(=O)(=O)c1ccc2nc(NC(=O)Oc3ccccc3)sc2c1	11.3	70.3*	6.3	-3.1	0.9	0.3
CSc1nnnn1-c1ccc(C(=O)OCC(=O)N2CCOCC2)cc1	-11.3	-17.7	9.6	-9.5	1.1	1.2
c1ccc(-c2nnc(-c3ccco3)o2)cc1	50.5*	-14.6	-1.5	4.4	0.5	1.1
Oc1ccc(-c2n[nH]c(=S)n2Cc2ccco2)cc1	31.1	67.9*	-7.9	5.7	0.7	0.3
O=C(Nc1nnc(-c2ccccc2F)s1)C1CCCO1 (configuration not stated)	x	x	-6.3	10.9	x	x
Nc1nc(CSc2nnnn2-c2ccc(F)c(Cl)c2)nc(N2CCOCC2)n1	x	x	-7.0	6.3	x	x
CCOC(=O)CCNC(=O)c1ccccc1Br	20.2	3.3	x	x	0.8	1
CCOC(=O)c1cccc(NC(=O)Cn2c(CC(=O)NC)nc3ccccc32)c1	24.8	70.7*	-2.7	1.6	0.8	0.3
Cc1noc(/C=C/N(C)C)c1S(=O)(=O)NC1CCCCC1	25.5	29.7	-6.2	5.9	0.7	0.7
CCOC(=O)N1CCN(C(=O)CSc2nnc(-c3cc(OC)cc(OC)c3)o2)CC1	29.6	28.8	-3.9	3.4	0.7	0.7
CCCn1c(Cc2ccccc2)n[nH]c1=S	16.4	-5.4	-8.0	9.7	0.8	1.1
Cc1cccc(NS(=O)(=O)c2ccc(Br)s2)n1	67.6*	31.1	-4.5	6.3	0.3	0.7
CC1(C)N(OCc2ccccc2)C(=O)C(=O)N(OCc2ccccc2)C1(C)C	1.2	0.6	-10.5	10.3	1	1
CCCCc1ccc(Nc2ncnc3nc[nH]c23)cc1	53.0*	42.0	3.4	-4.7	0.5	0.6
Fc1ccc(Cn2c(SCc3ccc(F)c(C(F)(F)F)c3)nnc2C(F)(F)F)cc1	64.0*	56.1*	-1.3	3.6	0.4	0.4
C[N+]1(CC(=O)Nc2ccccc2Cl)CCN(C(=O)c2cccs2)CC1	-12.0	-15.0	1.3	-3.2	1.1	1.1
COc1cc(OC)cc(-c2cc3nc(C)cc(N4CCN(C(=O)c5ccco5)CC4)n3n2)c1	54.6*	29.0	0.8	-2.6	0.5	0.7
SMILES	CYP2C19 inh	CYP2C9 inh	sEH activator	sEH inh	CYP2C19 activ	CYP2C9 activ
COc1cccc(/C=N/n2c(SC)nnc2-c2ccccc2)c1OC	91.4*	90.8*	x	x	0.1	0.1
CC(CCc1ccccc1)NC(=O)COC(=O)C1=COCCO1 (configuration not stated)	56.4*	50.2*	1.5	0.9	0.4	0.5
CCc1ccc2nc(-c3cccc(C)c3)nc(SCC(=O)NCC3CCCO3)c2c1 (configuration not stated)	60.5*	75.1*	-4.3	2.3	0.4	0.2
COc1ccc(C2(CN(C(C)=O)C(C)=O)CCCC2)cc1OC	51.8*	31.4	6.3	-8.2	0.5	0.7
Nn1c(Cc2cccc3ccccc23)nnc1SC1CCOC1=O (configuration not stated)	55.4*	-191.2	x	x	0.4	2.9*
O=C(c1cc2nc(-c3ccccc3)cc(-c3ccccc3)n2n1)N1CCN(C(=O)c2ccco2)CC1	38.4	41.8	13.7	-16.6	0.6	0.6
CC1(C)C(=O)Nc2ccccc2N1C(=O)COc1ccc(S(=O)(=O)N2CCOCC2)cc1Cl	41.7	66.2*	-2.7	2.2	0.6	0.3
CCC(=O)N1CCN(c2c(Cl)cccc2[N+](=O)[O-])CC1	21.4	17.6	15.6	-10.9	0.8	0.8
NCCCCCc1nnc(SCc2ccccc2Cl)o1	72.0*	15.1	8.6	-10.7	0.3	0.8
Cc1ccc(-c2csc3ncnc(Sc4nnc(CN5CCCCCC5=O)o4)c23)cc1	51.8*	83.1*	x	x	0.5	0.2
O=S(=O)(Nc1nccs1)c1ccc(Cl)cc1	21.0	50.2*	0.6	-0.1	0.8	0.5
Cc1ccc(-c2nnc(N3CCOCC3)c3ccccc23)cc1S(=O)(=O)NCC1CCCO1 (configuration not stated)	47.3	71.3*	x	x	0.5	0.3
COC(=O)c1ccc(OCCN2C3=NCCN3c3ccccc32)cc1	18.5	-3.4	x	x	0.8	1
Cc1c(NS(=O)(=O)c2cccs2)c(=O)n(-c2ccccc2)n1C	55.1*	29.1	7.8	-8.9	0.4	0.7
Cc1nn2c(=O)nc3sc4c(c3c2[nH]c1=O)CCCC4	x	x	-4.0	8.7	x	x
C=CCNc1ncnc2c1cnn2-c1cccc(C)c1	65.7*	72.9*	x	x	0.3	0.3
CCCCNC(=O)CSc1nc2ccccc2c(=O)n1C1CCCC1	26.3	56.4*	1.4	-1.0	0.7	0.4
COc1ccc(C2OC34CCCCC3C(C#N)(C#N)C2(C#N)C(=N)O4)cc1 (configuration not stated)	16.2	10.0	4.6	-5.0	0.8	0.9
O=C(C1CC=CCC1)N1CCN(C(=O)C2CC=CCC2)CC1 (configuration not stated)	x	x	4.2	-1.9	x	x
CCN1CCN(CC(=O)NC2CCCCC2)C(=O)C1=O	x	x	8.0	-5.6	x	x
O=C(NCC(c1cccnc1)N1CCN(c2ccccc2)CC1)C1CCCCC1 (configuration not stated)	4.0	-4.4	-6.2	9.2	1	1
Cc1cc(NC(=O)COC(=O)C2CCCN2C(=O)c2cccs2)no1 (configuration not stated)	-11.8	1.2	1.6	-0.4	1.1	1
COC(=O)CSc1nnc(CNc2ccc(OC)cc2)n1C	57.9*	-4.5	9.7	-8.0	0.4	1
Cc1ccc(S(=O)(=O)NCCOc2nc(N3CCOCC3)nc(N3CCOCC3)n2)cc1	23.9	35.5	-0.4	2.3	0.8	0.6
